Experiments:
Assay in all cases: PBM binding z-score (relative to random genomic background probes); higher = stronger binding; sequences stand for … in GC…GCGATTGACAGCGTAGAATGAAGG
[1] = system: FXR:RXRa (NR concentration 270 nM, RXRa partner concentration 90 nM)
Summary of the method: (§1)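 Binding buffer was PBS pH 7.4 with 2% milk, 0.02% Triton X-100, 1 mM DTT, 0.2 mg/mL BSA and 0.4 mg/ml salmon testes DNA. In it, ligand-free nuclear receptor dimers were incubated 1 h on custom Agilent 4×180K protein-binding microarrays carrying double-stranded probes. Antibodies against each partner (one per run) detected binding, and z-scores were calculated against random background probes after regression normalization of scanned fluorescence.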

[2] = system: LXRa:RXRa (NR concentration 270 nM, RXRa partner concentration 90 nM)
Summary of the method: as §1

[3] = system: LXRa homodimer (NR concentration 270 nM)
Summary of the method: as §1

[4] = system: LXRb:RXRa (NR concentration 270 nM, RXRa partner concentration 90 nM)
Summary of the method: as §1

[5] = system: LXRb homodimer (NR concentration 270 nM)
Summary of the method: as §1

[6] = system: PPARa:RXRa (NR concentration 270 nM, RXRa partner concentration 90 nM)
Summary of the method: as §1

[7] = system: PPARg:RXRa (NR concentration 180 nM, RXRa partner concentration 90 nM)
Summary of the method: as §1

[8] = system: PPARg:RXRa 270nM:90nM, anti-RXR (NR concentration 270 nM, RXRa partner concentration 90 nM)
Summary of the method: as §1

[9] = system: PPARg:RXRa 30nM:10nM, anti-RXR (NR concentration 30 nM, RXRa partner concentration 10 nM)
Summary of the method: as §1

[10] = system: PPARg:RXRa 90nM:30nM, anti-RXR (NR concentration 90 nM, RXRa partner concentration 30 nM)
Summary of the method: as §1

[11] = system: PPARg:RXRa DBDmut IVT, anti-RXR (DBD mutation: RXRa K156A/R161A, NR concentration 270 nM, RXRa partner concentration 90 nM)
Summary of the method: as §1

[12] = system: PPARg:RXRa IVT, anti-PPARg (NR concentration 270 nM, RXRa partner concentration 90 nM)
Summary of the method: as §1

[13] = system: PPARg DBDmut:RXRa IVT, anti-PPARg (DBD mutation: PPARg1 K132A/R137A, NR concentration 270 nM, RXRa partner concentration 90 nM)
Summary of the method: as §1

[14] = system: PPARg DBDmut IVT, anti-PPARg (DBD mutation: PPARg1 K132A/R137A, NR concentration 270 nM)
Summary of the method: as §1

[15] = system: PPARg homodimer (NR concentration 180 nM)
Summary of the method: as §1

[16] = system: PXR:RXRa (NR concentration 270 nM, RXRa partner concentration 90 nM)
Summary of the method: as §1

[17] = system: PXR homodimer (NR concentration 270 nM)
Summary of the method: as §1

[18] = system: RARa:RXR (NR concentration 270 nM, RXRa partner concentration 90 nM)
Summary of the method: as §1

[19] = system: RARa homodimer (NR concentration 270 nM)
Summary of the method: as §1

[20] = system: RARb:RXRa (NR concentration 270 nM, RXRa partner concentration 90 nM)
Summary of the method: as §1

| Sequence | PBM binding z-score [1] | PBM binding z-score [2] | PBM binding z-score [3] | PBM binding z-score [4] | PBM binding z-score [5] | PBM binding z-score [6] | PBM binding z-score [7] | PBM binding z-score [8] | PBM binding z-score [9] | PBM binding z-score [10] | PBM binding z-score [11] | PBM binding z-score [12] | PBM binding z-score [13] | PBM binding z-score [14] | PBM binding z-score [15] | PBM binding z-score [16] | PBM binding z-score [17] | PBM binding z-score [18] | PBM binding z-score [19] | PBM binding z-score [20] |
| --- | --- | --- | --- | --- | --- | --- | --- | --- | --- | --- | --- | --- | --- | --- | --- | --- | --- | --- | --- | --- |
| GCGACTGGGGCAAGGCAGGTTACCATAAGGTTGG | -0.183 | 0.247 | -0.418 | -0.0825 | -0.867 | 0.979 | 0.978 | 0.49 | -0.677 | 0.000745 | 3.58 | 3.12 | 0.704 | -0.934 | 0.688 | 0.207 | -0.567 | 0.854 | -0.915 | 0.95 |
| GATCGGAGGACAAGGTCAGAGCTTTGTCCGTAGA | 1.55 | 1.42 | -0.502 | 0.993 | -1.3 | 2.42 | 1.07 | 2 | -0.141 | 1.17 | -0.00086 | 0.881 | -0.747 | -1.99 | 0.29 | 1.76 | -0.362 | 2.03 | -0.62 | 3.47 |
| CCTTACGGGTCACTGAGAGGTTATAGCATTTGGA | 5.67 | 4.71 | 0.946 | 3.9 | -0.26 | 5.58 | 4.88 | 4.87 | 1.69 | 3.68 | 3.25 | 3.46 | 0.696 | -0.194 | 3.62 | 5.18 | 0.124 | 5.88 | 1.03 | 4.1 |
| TTACCAAGGTGAAGCTCGTTGATCCCTCTGTAGA | 0.0851 | -0.0821 | -1.1 | -0.274 | -1.24 | 1.09 | -0.0345 | 0.378 | 0.125 | 0.429 | 1.63 | 2.34 | -0.257 | -0.63 | -0.515 | -0.27 | -0.88 | 0.172 | -0.72 | 1.29 |
| TCGAGTAGGTTAGTCGGGGCATTCTGCCAACATA | -0.351 | -0.585 | -0.552 | 0.145 | -0.607 | 0.377 | -0.424 | 0.587 | 0.946 | 0.676 | 2.38 | 1.64 | -0.758 | -0.515 | -0.211 | -0.103 | -0.171 | -0.0333 | -0.547 | 0.287 |
| TCTATTAGTTGAAGGGCACCCGACGAGTCCGTTT | 0.72 | 0.953 | 0.3 | 0.709 | 0.846 | 0.943 | 0.172 | 2 | 3.71 | 2.96 | 2.29 | 0.553 | 0.299 | 1.3 | 1.25 | 0.824 | 1 | 0.844 | 1.45 | 1.36 |
| ACTAGCAGGCCAACGGTCACTCAAGATTAGTCCG | -0.155 | -0.0207 | 0.0255 | -0.508 | -0.572 | 1.37 | 2.56 | 3.92 | 2.08 | 3.72 | 1.21 | 1.38 | -0.412 | -0.352 | 0.237 | -0.526 | -0.588 | 0.0763 | -0.817 | 1.64 |
| TCAGACAGGTGAAGGTATCTCAGGTACGCAGTCG | 0.108 | 0.719 | -0.00263 | 0.477 | -0.0583 | 0.944 | 0.741 | 2.22 | 3.93 | 3.03 | 2.51 | 0.967 | -0.232 | 0.111 | 0.602 | 0.375 | 0.13 | 0.509 | 0.153 | 1.08 |
| CGTGAAAGTTCAAGGTAACGTAACAGAAAGCAGC | 5.94 | 5.62 | 2.82 | 3.12 | 0.85 | 4.54 | 3.2 | 4.01 | 1.51 | 3.03 | 0.31 | 1.59 | 1.08 | 0.978 | 2.81 | 4.03 | 2.44 | 3.46 | 0.962 | 4.93 |
| TCAGACAGGTGAAGGGAACTCAGGTACGCAGTCG | 0.945 | 0.772 | 0.0804 | 0.859 | 0.193 | 1.25 | 0.602 | 2.23 | 3.93 | 2.93 | 2.87 | 0.387 | -0.0761 | -0.559 | 0.811 | 0.733 | 0.499 | 0.697 | 0.593 | 1.04 |
| CAAACTGGGTCAAAGGTCAAAGTCGAGCCAACCA | 7.83 | 7.07 | 4.88 | 6.89 | 2.4 | 7.41 | 14.1 | 11.2 | 13.5 | 13 | 8.32 | 8.37 | 2.08 | 2.33 | 4.84 | 6.91 | 2 | 8.83 | 2.4 | 5.44 |
| CGAACTAGGTCATCCAGGAGAGTGAATACATTGA | 3.98 | 2.66 | 0.805 | 1.98 | -0.132 | 4.89 | 7.72 | 6.23 | 3.86 | 5.76 | 7.67 | 8.61 | 1.76 | 0.981 | 2.19 | 1.34 | 0.448 | 2.31 | 0.76 | 3.78 |
| TCTTGTAGATTAATAGAGGTTAAGAAAGTGCGCT | 1.31 | 4.17 | 2.85 | 2.28 | 0.623 | 2.07 | 0.283 | 2.2 | 3.11 | 2.59 | 2.32 | 0.996 | 0.986 | 0.929 | 1.23 | 3.4 | 0.795 | 2.2 | 0.565 | 1.21 |
| TCTTGTAGATCAACAGGAGGATAAGAAAGATCGA | 0.307 | 0.0206 | -0.000187 | 0.226 | -0.349 | 0.337 | 0.379 | 0.997 | 2.56 | 1.61 | 1.64 | 0.232 | 0.62 | 0.57 | 0.00545 | 0.187 | 0.0396 | 0.295 | -0.0742 | -0.284 |

— the supplement of paper PMC6555819
